Screening data (PubChem)
Hits are enriched below; roughly 1% of the tested compounds scored in any of these assays.
gsp ag: qHTS for Agonist of gsp, the Etiologic Mutation Responsible for Fibrous Dysplasia/McCune-Albright Syndrome: qHTS | gsp mutant cells, cAMP HTRF, 30 min | Potency, µM (highest dose often 76.9 µM), most hits filed as activators | hit rate 0.13% among 340,000; active means well fitted activation curve with a large enough effect; inconclusive means small, poorly fitted or top-dose-only effect, or another doubt; inactive means no such curve, though single readings can be large or run the other way; cell line not stated here;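 further: phosphodiesterase inhibitor Ro 20-1724 added with compounds to block cAMP breakdown; nearly all actives have a fitted effect of over 60% in size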
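Cells in DMEM/10% FBS with G418 were pretreated with compounds in DMSO plus […] (300 uM stock) for 30 min at 37C. cAMP was measured by HTRF (cAMP-d2 plus anti-cAMP antibody-K) after 30 min at room temperature.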
gsp antagonist: qHTS for Antagonists of gsp, the Etiologic Mutation Responsible for Fibrous Dysplasia/McCune-Albright Syndrome: qHTS; Potency, µM (doses to about 76.9 µM), usual class: inhibitors; AID 624288, 2012; gsp-mutant cells, cAMP HTRF, 30 min; hit rate 0.4% among 340,000; calls by dose curve; cell line not stated here;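 further: intracellular cAMP measured with PDE inhibitor Ro 20-1724 present during compound exposure; nearly all actives have a fitted effect of over 65% in size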
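HTRF cAMP measurement after 30 min RT detection following 30 min, 37C compound treatment alongside […] (added as 300 uM solution) in G418-selected cells seeded at 2000/well and grown 16–24 h.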
TSHR antagonist: Antagonists of the Thyroid Stimulating Hormone Receptor: HTS campaign; Thyrotropin receptor (Homo sapiens), P16473; TSHR-expressing cells, TSH-stimulated cAMP HTRF, 2 h; hits give low values; activity change, negative = inhibition, % at 11.5 µM; hit rate 0.2% among 330,000;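 active means activity change below a set negative limit, meaning inhibition stronger than a set level, cut at about -70% in these data; inconclusive means activity change between two set negative limits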
Target sequence (P16473 whole entry, looked up): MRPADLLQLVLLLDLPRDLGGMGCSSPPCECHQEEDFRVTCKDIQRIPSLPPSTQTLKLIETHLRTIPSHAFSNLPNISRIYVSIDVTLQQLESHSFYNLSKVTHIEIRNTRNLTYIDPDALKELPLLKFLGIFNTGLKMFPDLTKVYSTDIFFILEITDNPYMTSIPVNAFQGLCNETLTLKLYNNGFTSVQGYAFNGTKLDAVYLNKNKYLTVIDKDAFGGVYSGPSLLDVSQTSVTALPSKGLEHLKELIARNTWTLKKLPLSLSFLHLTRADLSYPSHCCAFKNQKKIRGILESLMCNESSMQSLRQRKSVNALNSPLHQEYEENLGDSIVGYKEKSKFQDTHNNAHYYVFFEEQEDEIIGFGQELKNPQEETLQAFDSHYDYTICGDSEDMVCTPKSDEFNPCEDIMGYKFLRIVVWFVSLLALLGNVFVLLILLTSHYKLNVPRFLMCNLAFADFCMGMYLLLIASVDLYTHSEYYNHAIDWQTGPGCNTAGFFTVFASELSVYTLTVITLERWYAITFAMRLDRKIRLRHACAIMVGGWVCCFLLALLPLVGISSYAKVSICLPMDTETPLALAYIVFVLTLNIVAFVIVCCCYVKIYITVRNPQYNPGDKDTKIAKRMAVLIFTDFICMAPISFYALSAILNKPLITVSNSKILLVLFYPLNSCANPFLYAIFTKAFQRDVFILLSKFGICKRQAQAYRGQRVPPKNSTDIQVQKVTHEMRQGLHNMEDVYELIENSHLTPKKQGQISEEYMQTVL
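Cell-based HTRF cAMP assay; TSHR cells + compound, TSH EC80 (4nM final), 2 h, 37 deg C. Lysis with anti-cAMP cryptate and cAMP-d2, 30 min RT, read 665/620 nm.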
RXFP1 antag: qHTS Assay for Antagonists of the Relaxin Receptor RXFP1 | activity change, negative = inhibition, % at 57.5 µM | Relaxin receptor 1 (Homo sapiens), Q9HBX9 | HEK293-RXFP1, relaxin-stimulated cAMP HTRF, 30 min; hits give low values | hit rate 0.59% among 350,000 | AID 1259400, 2018;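 active means activity change of -60% or lower, but not beyond a set lower limit; inconclusive means change between -60% and -40%, or beyond the set limit; inactive means change above -40%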
RXFP1 agonist: qHTS Assay for Agonists of the Relaxin Receptor RXFP1; Potency, µM (doses to about 57.5 µM), hits mostly activators; HEK293T-RXFP1 cAMP TR-FRET, 30 min; response scale: percent of porcine relaxin response, buffer zero; hit rate 0.3% among 370,000; AID 2676, 2010; active means well fitted activation curve with a large enough effect; inconclusive means small, poorly fitted or top-dose-only effect; further: nearly all actives have a fitted effect of over 60% in size
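cAMP rise read by TR-FRET after 30 min, 37C compound exposure (up to 58 uM) in RXFP1-transfected HEK293 cells with Ro 20174 present. EC50 from Hill-equation fits, with 29 nM porcine relaxin as 100% and buffer as basal.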
Hits are given with their value; - = inactive; ? = inconclusive; . = no result shown; ! = not confirmed by another sample; [ ] = dose if it differs, or a comment.

SMILES	gsp ag	gsp antagonist	TSHR antagonist	RXFP1 antag	RXFP1 agonist
CCOc1ccc(OCCOc2ccc(/C=C/C(=O)O)cc2OCC)cc1	-[15.4 µM]	20µM	-	-	-
CCc1ccccc1NS(=O)(=O)c1ccc2c(c1)CC(=O)N2	.	.	.	.	-
CC#C[C@]1(O)CC[C@H]2[C@@H]3CCC4=CC(=O)CCC4=C3[C@@H](c3ccc(N(C)C)cc3)C[C@@]21C	.	35.5µM	-	-	-
CC(C)(C)OC(=O)N[C@@H](Cc1ccccc1)c1nnc(S(=O)(=O)Cc2ccccc2)o1	.	.	-	.	-
O=C1C=CC(=O)N1CCCCCCN1C(=O)C=CC1=O	-	?	-99	?	-
Cc1cc2n(n1)C(c1ccc(O)cc1)Nc1ccccc1-2 (stereo not drawn)	?	-	-	-	-
Cc1cc(NC(=O)COC(=O)CCNS(=O)(=O)c2c(Cl)cccc2Cl)no1	-[15.4 µM]	-	-	-69.5	-
O=C(Cc1ccc(F)cc1)N/N=C/c1ccccn1	-	-	-	-	-
O=C(Nc1ccc2c(c1)CCC2)c1cc(S(=O)(=O)Nc2ccc(F)cc2)c(Cl)cc1Cl	-	-	-76	.	-
O=C(CSc1nc2c([nH]c3ccccc32)c(=O)n1-c1ccccc1)Nc1ccc(Cl)c(Cl)c1	.	.	.	-	-
CCOc1ccccc1NC(=O)N1CC(CC)Oc2ccccc21 (stereo not drawn)	.	.	.	-80	-
COc1ccc(-c2noc(CN(C(C)C)S(=O)(=O)c3ccc(Br)cc3)n2)cc1	.	.	.	-	-
Cc1nnc(N2CCN(c3ccc(Cl)cc3)CC2)c2c1nnn2Cc1ccc(F)cc1	.	.	.	-	?
O=C(Nc1ccc(Cl)c(Cl)c1)Nc1nnc(-c2ccncc2)s1	-[15.4 µM]	-	-	-	-
O=C(Nc1nc(-c2ccccc2)cs1)c1cccc([N+](=O)[O-])c1	-	50.1µM	-	-	-
O=C(CSc1ccc2nnc(-c3ccc(F)cc3)n2n1)N1CCOCC1	20µM	-	.	.	.
CCCCNc1c(-c2cccc(-c3ccc(OC)cc3)c2)nc2cc(C)ccn12	?	31.6µM	-	.	.
CCOC(=O)c1c(CSC(=N)N)n(-c2ccccc2)c2cc(Br)c(OC(C)=O)cc12	-[15.4 µM]	-	-	-61	-
Clc1ccc(C(Cn2ccnc2)OCc2ccc(Sc3ccccc3)cc2)c(Cl)c1 (stereo not drawn)	.	.	.	-	.
Cc1ccc(S(=O)(=O)N2CCN(C(=O)CN3C(=O)NC4(CCCCC4)C3=O)CC2)c(C)c1	-[15.4 µM]	-	-	-61	-
O=C(CN1C(=O)CCc2cc(S(=O)(=O)N3CCOCC3)ccc21)NCc1ccc(Cl)cc1	.	.	.	.	-
COc1cn(CC(=O)Nc2cc(C)ccc2C)c(CN2CCCCC2)cc1=O	.	.	.	-	-
Cc1ccc(CN2CCC(CNC(=O)Nc3cccc(C)c3C)C2)cc1 (stereo not drawn)	.	.	.	.	-
O=C(/C=C/c1ccc(Cl)cc1)c1cccnc1	-	-	-	.	-
COc1ccc(N2C(=O)CC(Sc3nnc(-c4ccccc4)o3)C2=O)cc1 (stereo not drawn)	28.2µM	-	-	-	-
SMILES	gsp ag	gsp antagonist	TSHR antagonist	RXFP1 antag	RXFP1 agonist
CC1(C)NC(=O)N(CC(=O)Nc2ccc(-n3cnnn3)cc2)C1=O	-	-	-	-71	.
CCc1ccccc1NC(=O)CSc1nc2ccccc2nc1Cc1cccc(OC)c1	.	.	.	-	?
COc1ccccc1NC(=O)c1ccc(-c2nn(C)c(=O)c3ccccc23)cc1	-[15.4 µM]	40µM	-	-	-
CCN1CCN(C(c2cccc(OC)c2)c2c(O)cc(C)n(Cc3ccco3)c2=O)CC1 (stereo not drawn)	.	.	.	-	-
CNC(=O)c1cc2ncc(C(F)(F)F)cc2s1	?	-	-	-82	-
O=C(c1cc(COc2cccc3cnccc23)on1)N1CCCC(CCCO)C1 (stereo not drawn)	-	35.5µM	?	-	-
Cc1cc(/C=N\NC(=O)c2cccs2)c(C)n1-c1ccc2ncccc2c1	-	40µM	-	-	-
O=C(/C=C/c1ccccc1Cl)c1cccnc1	-	-	-	-72	-
Cc1ccc(N(C)C(=O)c2cc(S(=O)(=O)N3CCc4ccccc43)cn2C)cc1	-	-	-	-	-
COc1ccc(CCC(=O)NC2CC(=O)N(c3ccc(C)c(C)c3)C2)cc1 (stereo not drawn)	.	.	.	-	-
CCN(Cc1ccc2c(c1)OCO2)C(=O)CSc1nc(C)nc2sc(C)c(C)c12	-	40µM	-	-	-
COc1cc(/C=C2/C(=O)c3cccc([N+](=O)[O-])c3C2=O)c(Br)cc1O	-	35µM	-	-	-
COc1ccccc1NC(=O)COc1ccc(-c2nn(C)c(=O)c3ccccc23)cc1	-[15.4 µM]	28µM	-	-	-
O=C(COCc1cc(-c2ccco2)on1)NC1CCCCC1	-	-	-	-	-
CC(=O)c1ccc2c3c(cccc13)CC2	-	-	-	-	-
CCC(C(=O)Nc1nc(C)c(C(=O)OC)s1)c1ccccc1 (stereo not drawn)	-	-	-	-	-
CC(=O)c1ccc(NC(=O)Nc2ccc3c(c2)N(C)C(=O)CS3)cc1	?	35.5µM	-	-69.8	-
CN(C)CCCN(C(=O)c1ccc(S(=O)(=O)N(C)C2CCCCC2)cc1)c1nc2ccc(F)cc2s1	-	-	-	-	-
CCCCOc1ccc(Br)cc1CSC(=N)N	-[15.4 µM]	-	-	-71	-
CCN(C(=O)CN(C)S(=O)(=O)c1ccc2c(c1)n(C)c(=O)c(=O)n2C)c1cccc(C)c1	.	.	.	-	-
O=C(COCc1cc(-c2cccs2)on1)NC1CCCCC1	-	-	-88	-	-
Cn1c(=O)c([N+](=O)[O-])c(NCCCn2ccnc2)c2ccccc21	-[15.4 µM]	-	-	-	-
Cn1nc(C(F)(F)F)c(-c2ccc(F)cc2)c1NC(=O)Nc1ccc(F)cc1	-[15.4 µM]	-	-	-	-
N=c1oc2cc(O)ccc2cc1C(=O)Nc1ccc(Cl)cc1	?	40µM	-	-	-
O=C1c2ccccc2C(=O)c2c(NCc3cccnc3)cccc21	-	-	-	-	-
O=C(O)c1ccccc1NS(=O)(=O)c1ccc(NN=Cc2cccc(Cl)c2)c([N+](=O)[O-])c1	-	-	-	-68.4	.
CCc1ccc(OCC(=O)N(Cc2ccco2)Cc2ccco2)cc1	.	.	.	-	-
O=C(O)c1ccccc1NC(=O)c1cc2ccccc2oc1=O	?	32µM	-	-	-
O=C(/C=C/c1ccc(O)c(O)c1)c1ccccc1O	-[15.4 µM]	-	-	-	-
